Bioassay records deposited in PubChem BioAssay by National Center for Advancing Translational Sciences (NCATS).
D2 PAM-1: HTS Assay for Positive Allosteric Modulators of the Human D2 Dopamine Receptor: Primary Screen for Potentiators; D(2) dopamine receptor (Homo sapiens), P14416; HEK293 T-REx D2, calcium flux, EC20 dopamine potentiation; potentiation, % at 10 µM; 340,000 tested, 0.34% active; AID 485347, 2010;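 active means potentiation over 3 SD above the plate norm, cut at about 30% in these data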; further: 0% is about no effect
Target sequence (P14416 whole entry, looked up): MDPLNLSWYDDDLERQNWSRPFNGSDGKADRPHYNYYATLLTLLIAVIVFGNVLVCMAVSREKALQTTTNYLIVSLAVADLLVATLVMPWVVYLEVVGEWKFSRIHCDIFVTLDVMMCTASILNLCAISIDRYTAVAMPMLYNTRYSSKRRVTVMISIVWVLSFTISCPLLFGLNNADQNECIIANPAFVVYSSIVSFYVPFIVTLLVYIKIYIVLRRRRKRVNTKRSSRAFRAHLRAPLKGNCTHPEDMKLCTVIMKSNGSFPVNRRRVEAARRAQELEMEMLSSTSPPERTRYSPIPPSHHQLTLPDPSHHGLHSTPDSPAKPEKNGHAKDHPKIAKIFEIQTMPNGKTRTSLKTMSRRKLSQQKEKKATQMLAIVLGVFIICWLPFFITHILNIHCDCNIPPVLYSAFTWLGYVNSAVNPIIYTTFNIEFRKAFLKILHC
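Potentiation of an EC20 dopamine calcium response is measured in a force-coupled, tetracycline-inducible Hek293 Trex D2 line. Compound-only kinetic reads over 180 s flag agonists before dopamine addition.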
D2 ag-1: HTS Assay for Allosteric Agonists of the Human D2 Dopamine Receptor: Primary Screen for Agonists. D(2) dopamine receptor (Homo sapiens), P14416. HEK293 T-REx D2 cells, calcium flux agonist mode. activation, % at 2 µM. 340,000 tested, 0.53% active. AID 485358, 2010;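 active means activation over 3 SD above normal in the single-dose calcium agonist read, cut at about 30% in these data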; further: 0% is about no effect
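Tetracycline-induced HEK293 T-REx cells with force-coupled D2 receptor, plated overnight at 30 C, loaded with no-wash calcium dye. After a 10 s baseline, compound was pin-added and calcium flux read kinetically for 180 s; calcium rises flagged agonists.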
D2 ag-2: Beta-Arrestin HTS for Positive Allosteric Modulators of the Human D2 Dopamine Receptor: Agonists; D(2) dopamine receptor (Homo sapiens), P14416; DiscoveRx PathHunter D2 beta-arrestin, luminescence, 90 min; 100% = 57 uM dopamine signal; activation, % (test concentration not listed); 360,000 tested, 0.084% active; AID 624465, 2012; in the data active means activation above about 40%
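DiscoveRx PathHunter D2 beta-arrestin cells (2,100/well) attached overnight, then compound-stimulated 90 min at 37 C in HBSS/10 mM HEPES/0.1% Tween-20 buffer; beta-galactosidase complementation read by luminescence after 1 h at ambient temperature. Dopamine 57 uM final (EC100) as control.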
D2 PAM-2: Beta-Arrestin HTS for Positive Allosteric Modulators of the Human D2 Dopamine Receptor: Potentiators | D(2) dopamine receptor (Homo sapiens), P14416 | DiscoveRx D2 beta-arrestin cells, luminescence, 90 min; 100% = 57 uM dopamine signal | potentiation, % (no concentration beside the values) | 360,000 tested, 0.23% active; in the data active means potentiation above about 50%
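PathHunter beta-arrestin assay in DiscoveRx D2 cells. Compounds were added with an EC20 of dopamine (50 nM final) for 90 min at 37 deg C. Luminescence was read 1 h after detection reagent, with 57 uM dopamine as the EC100 control.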
D2 antagonist: HTS Assay for Allosteric Antagonists of the Human D2 Dopamine Receptor: Primary Screen for Antagonists; AID 485344, 2010; D(2) dopamine receptor (Homo sapiens), P14416; inhibition, % at 10 µM; 340,000 tested, 2% active; HEK293 TREx D2 cells, calcium flux, dopamine EC80; in the data active means inhibition above about 30%; inactive means below that, where a call was filed; further: 0% is about no effect
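Compounds are added to dye-loaded, induced HEK293 T-REx cells coupled to calcium release via D2; after a 3 min kinetic read an EC80 dopamine stimulus is given and fluorescence is recorded for 3 more min.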
* hit, by the source's call. This is a sample that favours compounds with a hit; in the whole collection about 2.4% have one here.

For Clc1cccc(N2CCNCC2)c1 the results were D2 PAM-1 -21, D2 ag-1 1, D2 ag-2 -4, D2 PAM-2 -33 and D2 antagonist 35*.
For CC1CCC2C(C)C(=O)OC3OC4(C)CCC1C32OO4 (centres undefined) the results were D2 PAM-1 13, D2 ag-1 0, D2 ag-2 inconclusive, D2 PAM-2 62* and D2 antagonist -3.
`Cc1cc(O)c(CN2CC=C(c3ccccc3)CC2)cc1C(C)C` gave D2 PAM-1 -26, D2 ag-1 1, D2 ag-2 -3, D2 PAM-2 -16 and D2 antagonist 75*.
For Cc1ccc(-n2nc(C)c3c2NC(=O)CSC3c2ccc(O)cc2)cc1Cl (centres undefined) the results were D2 PAM-1 8 and D2 ag-1 -2.
`COC(=O)CC1=C(C(=O)OC)C2(C(=O)Nc3c(C)cccc32)C(C#N)=C(N)O1` (centres undefined) gave D2 PAM-1 3, D2 ag-1 0, D2 ag-2 12, D2 PAM-2 70* and D2 antagonist 5.
For C=CCn1c(O)c(C(C)=NCCN2CCOCC2)c(=O)[nH]c1=O the results were D2 PAM-1 -5, D2 ag-1 1, D2 ag-2 1, D2 PAM-2 -3 and D2 antagonist 39*.
`CN1C[C@H](CNC(=O)OCc2ccccc2)C[C@@H]2c3cccc4c3c(cn4C)C[C@H]21` gave D2 PAM-1 -28, D2 ag-1 11, D2 ag-2 3, D2 PAM-2 -26 and D2 antagonist 78*.
`OC1(c2ccc(F)cc2)CCNC1` (centres undefined) gave D2 PAM-1 -7, D2 ag-1 0, D2 ag-2 -4, D2 PAM-2 -8 and D2 antagonist 86*.
Cc1nnc(NC(=O)c2cccn(Cc3ccc(Cl)cc3)c2=O)s1 was read as D2 PAM-1 -4 and D2 ag-1 1.
For COc1ccccc1N=Cc1c(O)n(C)c(=O)n(C)c1=O the results were D2 PAM-1 0, D2 ag-1 0, D2 ag-2 -3, D2 PAM-2 -15 and D2 antagonist 35*.
Screening CC(=NCCN1CCOCC1)c1c(O)n(Cc2ccccc2)c(=O)[nH]c1=O returned D2 PAM-1 0, D2 ag-1 0, D2 ag-2 1, D2 PAM-2 -6 and D2 antagonist -7.
Screening C[N+](C)(C)CCOC(=O)CBr returned D2 PAM-1 7, D2 ag-1 0, D2 ag-2 -6, D2 PAM-2 -5 and D2 antagonist -10.
Screening COc1ccccc1N1CCN(Cc2cc(C)c(C)cc2O)CC1 returned D2 ag-2 -5 and D2 PAM-2 -19.
C/C(=N\Nc1ccccc1)c1c(O)n(Cc2ccccc2)c(=O)[nH]c1=O was read as D2 PAM-1 8, D2 ag-1 -1, D2 ag-2 11, D2 PAM-2 57* and D2 antagonist -10.
`CCn1cc(C(=O)NCc2ccccc2)c2ccccc21` gave D2 PAM-1 -32, D2 ag-1 1, D2 ag-2 -6, D2 PAM-2 -20 and D2 antagonist 5.
`Cc1ccccc1Cn1cccc(C(=O)Nc2nc3ccccc3s2)c1=O` gave D2 ag-1 1.
`CCN(CC)C(=O)c1ccc(NC(=O)CCn2nc(-c3ccc(Cl)cc3)c3ccccc3c2=O)cc1` gave D2 PAM-1 -9 and D2 ag-1 -1.
`CCC1(c2cccc(O)c2)CCCCN(C)C1` (centres undefined) gave D2 PAM-1 -9, D2 ag-1 1, D2 ag-2 -2, D2 PAM-2 -3 and D2 antagonist 39*.
Screening O=C1CN=C(c2ccccc2Cl)c2cc(Cl)ccc2N1Cc1cccc(Cl)c1 returned D2 PAM-1 12 and D2 ag-1 1.
`O=C1CN=C(c2ccccc2)c2cc(Cl)ccc2N1` gave D2 ag-2 -1 and D2 PAM-2 -9.
Screening COc1ccc(Cl)cc1NC(=O)CN1C(=O)CN=C(c2ccccc2)c2cc(Cl)ccc21 returned D2 PAM-1 -1 and D2 ag-1 1.
Screening O=[N+]([O-])c1cccc(CN2CC=C(c3ccc(F)cc3)CC2)c1 returned D2 PAM-1 -21, D2 ag-1 -2, D2 ag-2 -4, D2 PAM-2 -4 and D2 antagonist 73*.
Cc1ccc(NC(=O)CN2C(=O)CN=C(c3ccccc3)c3ccccc32)c(C)c1 was read as D2 PAM-1 -5 and D2 ag-1 0.
For Cc1cccc(CN2CC=C(c3noc(CCC(=O)Nc4ccc(C)c(F)c4)n3)CC2)c1 the results were D2 PAM-1 -7 and D2 ag-1 1.
Cc1nn(CC(C)C)c(Cl)c1C(=O)NC1CCCC1 was read as D2 ag-2 -2 and D2 PAM-2 -8.
CC(C)N1CCN(Cc2cccc([N+](=O)[O-])c2)CC1 was read as D2 ag-1 -1, D2 ag-2 -3, D2 PAM-2 -8 and D2 antagonist -3.
`CCN(CC)c1ccc(/C=N/c2sc3c(c2C#N)C2CCN3CC2)c(O)c1` gave D2 PAM-1 9, D2 ag-1 34*, D2 ag-2 -8, D2 PAM-2 -35 and D2 antagonist 17.
Screening CN(C)P1(N(C)C)=Nc2c(c(N)nn2C)C(c2ccccc2)=N1 returned D2 PAM-1 -4, D2 ag-1 -2, D2 ag-2 1, D2 PAM-2 1 and D2 antagonist 31*.
O=C(Nc1ccc2c(c1)OCCO2)c1cccn(Cc2cccc(F)c2)c1=O was read as D2 PAM-1 16 and D2 ag-1 0.
Screening COc1ccc2[nH]cc(CCN)c2c1 returned D2 PAM-1 -4, D2 ag-1 34*, D2 ag-2 5, D2 PAM-2 -48 and D2 antagonist -4.
Screening Cc1ccsc1C(=O)C1CCCN(Cc2cnc(N3CCCC3)s2)C1 (centres undefined) returned D2 PAM-1 -8, D2 ag-1 1, D2 ag-2 -1, D2 PAM-2 -5 and D2 antagonist 39*.
